# Source: PubChem BioAssay AID624273 (Broad Institute, 2012)
# The whole screen tested about 1,000 compounds, of which about 230 (23%) were called active. Not shown: some 1% with an inconclusive outcome. The list shows a part of the results. Measured potencies and affinities stand elsewhere. Values without a mark were called inactive. The rule behind the calls is not given here.
# Molecular target: Long-chain-fatty-acid--AMP ligase FadD28 (Mycobacterium tuberculosis (strain ATCC 25618 / H37Rv)) (UniProt P9WQ59)
# Assay: inhibitors of FadD28 bisubstrate probe binding, dose response, biochemical, fluorescence polarization, cherry-pick (AID 624273)
# Conditions: series mostly up to 50 µM; activity change, negative = inhibition: at the top concentration
# Sequence of Long-chain-fatty-acid--AMP ligase FadD28 (Mycobacterium tuberculosis (strain ATCC 25618 / H37Rv)) (P9WQ59 whole entry, looked up): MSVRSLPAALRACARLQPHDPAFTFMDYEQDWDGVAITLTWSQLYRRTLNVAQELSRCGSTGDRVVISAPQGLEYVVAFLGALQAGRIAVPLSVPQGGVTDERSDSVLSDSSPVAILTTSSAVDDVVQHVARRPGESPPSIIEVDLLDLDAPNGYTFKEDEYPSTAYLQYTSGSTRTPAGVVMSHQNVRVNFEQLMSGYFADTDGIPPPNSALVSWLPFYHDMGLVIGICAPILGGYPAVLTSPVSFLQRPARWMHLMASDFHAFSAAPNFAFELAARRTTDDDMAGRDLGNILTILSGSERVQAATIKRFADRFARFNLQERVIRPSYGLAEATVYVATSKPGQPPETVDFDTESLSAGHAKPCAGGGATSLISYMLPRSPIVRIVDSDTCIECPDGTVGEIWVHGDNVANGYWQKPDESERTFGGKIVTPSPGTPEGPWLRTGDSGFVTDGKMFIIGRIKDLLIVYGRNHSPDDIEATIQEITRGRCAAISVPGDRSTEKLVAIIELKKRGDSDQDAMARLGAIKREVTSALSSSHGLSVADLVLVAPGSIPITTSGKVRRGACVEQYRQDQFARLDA
row,SMILES,"activity change, negative = inhibition"
1,COc1cc2c(cc1OC)C(=O)C(Br)CC2 (stereo unspecified),-9.76%
2,O=C(O)CSC(C(=O)Nc1ccc(C(F)(F)F)cc1)c1ccccc1 (stereo unspecified),-8.44%
3,COCc1[nH][nH]c(=O)c1C=Nc1ccc(C(F)(F)F)cc1,-12.3%
4,NS(=O)(=O)c1ccc(NC(=O)c2ccc3c(c2)OCO3)cc1,-3.68%
5,Cc1nonc1C(=O)N/N=C/c1ccc([N+](=O)[O-])o1,-12.6%
6,COC(=O)[C@]1(Cc2ccccc2)N[C@H](CN(C)S(=O)(=O)c2ccc(-c3ccccc3)cc2)[C@@H]2C(=O)N(C)C(=O)[C@@H]21,-27.4%
7,COc1cccc(CN(C)C(=O)CC2C(=O)NCCN2C2Cc3ccccc3C2)c1 (stereo unspecified),1.96%
8,COc1cc(/C=C/c2ccc3cccc(O)c3n2)cc(OC)c1OC,-5.24%
9,Cc1ccn2c(Nc3ccccc3C)c(-c3ccccn3)nc2c1,-4.56%
10,Cc1nn(Cc2ccc(F)cc2)c2sc(C(=O)Nc3ccccc3N3CCOCC3)cc12,-3.07%
11,O=C1CCCC(=NNC(=O)c2cc3ccccc3cc2O)C1,3.46%
12,O=C(O)CCC(=O)Nc1ccc(C(=O)OCC(=O)c2ccc(Cl)cc2)cc1,-18.5%
13,O=C(Nc1cccc([N+](=O)[O-])c1)NC1CCCCCCC1,-11.6%
14,Cn1nc(CC(=O)NC2CCCCCCCCCCC2)c2ccccc2c1=O,-3.2%
15,FC(F)Sc1ccc(NC(=S)NCc2ccccc2)cc1,-12.6%
16,O=C(COC(=O)c1nc(Cl)ccc1Cl)NCc1ccccc1,-10.5%
17,CCCC(C(=O)NCCC(C)C)N(Cc1ccccc1)C(=O)c1snc(C(N)=O)c1N (stereo unspecified),-8.21%
18,O=S(=O)(CCN1CCN(c2ccccc2O)CC1)c1cc(Cl)ccc1Cl,-5.55%
19,COc1ccc(NC(=O)Nc2ccc3c(c2)C(=O)N([C@@H](C)CO)C[C@@H](C)[C@@H](CN(C)S(=O)(=O)c2cccs2)O3)cc1,-15.6%
20,CCN(CC)c1ccc(NC(=O)Nc2ccc(C(C)=O)cc2)cc1,-9.89%
21,O=C(NN=Cc1ccc(N(CCCl)CCCl)cc1)c1cccnc1,-10.7%

row,SMILES,"activity change, negative = inhibition"
1,COc1ccc(Cl)cc1C(=O)Nn1c(-c2cccs2)nc2ccccc2c1=O,-10.4%
2,O=C(Nc1ccc(F)cc1F)NC1CCCCCCC1,-10.6%
3,CCOc1ccc(N=C2SC(C(=O)Nc3ccccc3C#N)C(N)=C2C(=O)Nc2ccc(Cl)cc2)cc1 (stereo unspecified),-2.7%
4,CCOc1ccc(NC(=O)Cn2sc3nc(C)cc(C)c3c2=O)cc1,1.98%
5,c1ccc(-c2cc(-c3ccccc3)on2)cc1,-4.78%
6,CCCCC(=O)Nc1cc([N+](=O)[O-])ccc1Cl,-3.25%
7,N#Cc1ccc(NCCc2ccccn2)c([N+](=O)[O-])c1,-4.35%
8,CCS(=O)(=O)c1ncc(Cl)c(C(=O)Nc2ccc(S(=O)(=O)N3CCC(C)CC3)cc2)n1,-3.68%
9,CC12CCC(C(=O)NCCCn3ccnc3)(OC1=O)C2(C)C (stereo unspecified),0.92%
10,c1ccc2cc(OCCCn3ccnc3)ccc2c1,4.08%
11,Cc1nn(CC(=O)NCc2ccco2)c(C)c1[N+](=O)[O-],-5.9%
12,CC(C)(C)c1ccc(Cn2nnc3c(=O)[nH]c(C4CCCN(C(=O)c5cccs5)C4)nc32)cc1 (stereo unspecified),1.02%
13,COc1ccc(N=C2NC(=O)/C(=C\C=C\c3ccco3)S2)cc1,-9.1%
14,CCc1cccc2c(C(=O)COC(=O)[C@@H]3CC(O)CN3S(=O)(=O)c3ccccc3[N+](=O)[O-])c[nH]c12 (stereo partly specified),-1.47%
15,CCc1cccc2c(C(=O)COC(=O)c3ccccc3)c[nH]c12,-7.51%
16,CCN(C(=O)c1cc(OC)c(OC)c(OC)c1)C1CCCCC1,-8.5%
17,COc1ccc(C(C)=O)cc1COC(=O)c1cnc(C)cn1,-0.706%
18,O=C(c1cc2cc(Br)ccc2oc1=O)N1CCCC1,-5.4%
19,CC(C)CCOc1ccc(C(=O)N2CCCC2C(=O)O)cc1 (stereo unspecified),-7.21%
20,C[C@@H]1CN([C@H](C)CO)C(=O)c2cc(NC(=O)Nc3ccc(C(F)(F)F)cc3)ccc2O[C@H]1CN(C)S(=O)(=O)c1cccs1,-6.05%
21,Cc1ccc(S(=O)(=O)Nc2ccc(O)c3ccccc23)c(C)c1,-15.6%

row,SMILES,"activity change, negative = inhibition"
1,Cc1noc(/C=C/N(C)C)c1S(=O)(=O)N1CCCC(C(=O)NC2CCCCC2C)C1 (stereo unspecified),-7.62%
2,CCOC(=O)c1cccc(P(=O)(C(C)(C)C)C(C)(C)C)c1,1.89%
3,C=CC(COCc1ccccc1)N(C(=O)OC(C)(C)C)S(=O)(=O)c1ccccc1Br (stereo unspecified),0.184%
4,C=CCC12C=C(OC)C(=O)OC(OC)(C1O)[C@H](c1ccc3c(c1)OCO3)[C@H]2C (stereo partly specified),-8.23%
5,CCC1(CC)NC(=O)N(CC(=O)Nc2ccc(OCc3ccccc3)cc2)C1=O,-6.91%
6,Cc1ccc(S(=O)(=O)NCC(=O)OCC(=O)N2CCN(C(=O)c3ccco3)CC2)cc1C,-6.55%
7,CCc1cc(C(=O)O)c(NC(=O)C(c2ccccc2)c2ccccc2)s1,-0.982%
8,CN1c2ccsc2C(O)=C(C(=S)Nc2ccc(F)c(Cl)c2)S1(=O)=O,-7.32%
9,CC1(C)Cc2ccccc2C(=NCCCC(=O)O)N1,-2.17%
10,Oc1c(Cl)cc(Cl)cc1/C=N/NC(=S)NC1CC2C=CC1C2 (stereo unspecified),-13.8%
11,CCCSc1ncc(Cl)c(C(=O)Nc2ccc(S(=O)(=O)N3CC(C)OC(C)C3)cc2)n1 (stereo unspecified),-0.797%
12,C=CCC[C@@H](Cc1ccc(F)cc1)C(=O)OC[C@@H](NC(=O)[C@@H](CC=C)CC(=O)N(CCO)Cc1ccccc1)c1ccccc1,2.84%
13,O=C(Nc1ccccc1F)NC1CCCCCCC1,-18.2%
14,COC(=O)CN(c1ccc(OC)cc1)S(=O)(=O)c1ccc(OC)c(OC)c1,0.952%
15,COC(=O)C1=C(c2ccc3ccccc3c2)C[C@@H]2CC[C@H]1N2C(=O)N1CCC(O)CC1,-1.57%
16,N=c1c(C(=O)NCc2ccco2)cc2c(=O)n3ccccc3nc2n1Cc1ccccc1,-1.35%
17,COC(=O)CCC(=O)N1CCCC(CO)(Cc2ccccc2F)C1 (stereo unspecified),-0.525%
18,O=C(O)C1Sc2[nH]c(=O)sc2C2c3ccc(O)cc3OC(=O)C12 (stereo unspecified),-16.8%
19,O=C(NC(NC(=S)Nc1c(Cl)cccc1Cl)C(Cl)(Cl)Cl)OCc1ccccc1 (stereo unspecified),8.05%
